# Records with an inconclusive call do not appear. The source made the active and inactive calls. Unless noted, no stated cut-off is given here; in the data, active means inhibition above about 80%; inactive means the rest.
# What was measured:
# [1] = growth inhibition of DIPG glioma cells, dose response, cell-based, SU-DIPG-XVII, MIPE5.0, CellTiter-Glo, qHTS (AID 1347060; cut-off not given, nearly all actives have AC50 up to about 26 µM); details: SU-DIPG-XVII viability, CellTiter-Glo ATP luminescence
# [2] = growth inhibition of DIPG glioma cells, dose response, cell-based, SU-DIPG-XIII, MIPE4.0, CellTiter-Glo, qHTS (AID 1347061; cut-off not given, nearly all actives have AC50 up to about 37 µM;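 further: cells exposed to compound for 48 hours before readout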); details: SU-DIPG-XIII viability, CellTiter-Glo ATP luminescence
# [3] = growth inhibition of DIPG glioma cells, dose response, cell-based, JHH-DIPG-1, MIPE4.0, CellTiter-Glo, qHTS (AID 1347062; cut-off not given, nearly all actives have AC50 up to about 27 µM); details: JHH-DIPG-1 viability, CellTiter-Glo ATP luminescence
# [4] = growth inhibition of DIPG glioma cells, dose response, cell-based, SU-DIPG-IV, MIPE4.0, CellTiter-Glo, qHTS (AID 1347063; cut-off not given, nearly all actives have AC50 up to about 30 µM;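 further: compound exposure lasted 48 hours before the viability readout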); details: SU-DIPG-IV viability, CellTiter-Glo ATP luminescence
# [5] = growth inhibition of DIPG glioma cells, dose response, cell-based, SU-DIPG-XIII, MIPE5.0, CellTiter-Glo, qHTS (AID 1347064; cut-off not given, nearly all actives have AC50 up to about 23 µM); details: SU-DIPG-XIII viability, CellTiter-Glo ATP luminescence
# [6] = SU-DIPG-VI glioma cell viability, MIPE4.0 library, CellTiter-Glo luminescence, qHTS (AID 1347066; cut-off not given, nearly all actives have AC50 up to about 30 µM;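 further: cells exposed to compound for 48 hours before readout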); details: CellTiter-Glo ATP luminescence
# [7] = JHH-DIPG-1 glioma cell viability, MIPE5.0 library, CellTiter-Glo luminescence, qHTS (AID 1347067; cut-off not given, nearly all actives have AC50 up to about 26 µM;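 further: cells exposed to compound for 48 hours before readout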); details: JHH-DIPG-1 glioma viability, CellTiter-Glo ATP luminescence
# [8] = SU-DIPG-XXV glioma cell viability, MIPE5.0 library, qHTS (AID 1347068; cut-off not given, nearly all actives have IC50 up to about 30 µM)
# [9] = LFS_MB_P medulloblastoma growth inhibition, cell-based, chromothripsis tumors, cisplatin or BGB combos (AID 1671449); details: LFS_MB_P medulloblastoma cells;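 further: cells exposed for 96 hours; 0% = vehicle DMSO and 100% = killing by high DMSO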
# [10] = HDN33 neuroblastoma growth inhibition, cell-based, chromothripsis tumors, cisplatin or BGB combos (AID 1671450); details: HDN33 neuroblastoma cells, stronger effect = higher value;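 further: cells exposed to compound for four days; 0% = vehicle DMSO and 100% = cell killing by high DMSO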
# [11] = ICB984 medulloblastoma cell growth inhibition, synergistic combos for chromothripsis tumors, cisplatin or BGB combos (AID 1671451; call rule not given here;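 further: cells exposed for 96 hours before readout; 0% = vehicle DMSO and 100% = killing by high DMSO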); details: ICB984 medulloblastoma cells, drug combinations, stronger effect = higher value
# [12] = LFS_MB_1R medulloblastoma cell growth inhibition, synergistic combos for chromothripsis tumors, cisplatin or BGB combos (AID 1671452); details: LFS_MB_1R medulloblastoma cells, stronger effect = higher value;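 further: cells exposed for 96 hours before readout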
# [13] = HTB85 osteosarcoma cell growth inhibition, synergistic combos for chromothripsis tumors, BGB or cisplatin IC20 combos (AID 1671453); details: HTB85 osteosarcoma cells, drug combinations, stronger effect = higher value;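 further: cells exposed for 96 hours before readout; 0% = vehicle DMSO and 100% = high DMSO killing control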
# [14] = CRL2098 osteosarcoma cell growth inhibition, synergistic combos for chromothripsis tumors, BGB or cisplatin IC20 combos (AID 1671454); details: CRL2098 osteosarcoma cells, drug combinations, stronger effect = higher value;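 further: cells exposed for 96 h before readout; 0% = vehicle DMSO and 100% = killing by high DMSO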
# [15] = HD-MB03 medulloblastoma cell growth inhibition, synergistic combos for chromothripsis tumors, BGB or cisplatin IC20 combos (AID 1671455; in the data active means inhibition above about 83%;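 further: 0% = vehicle DMSO and 100% = high DMSO as cytotoxic control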); details: HD-MB03 medulloblastoma cells, stronger effect = higher value
# [16] = UWB1.289 ovarian carcinoma cell growth inhibition, synergistic combos for chromothripsis tumors, BGB or cisplatin combos (AID 1671456); details: UWB1.289 ovarian carcinoma cells, stronger effect = higher value;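 further: cells exposed to compound for four days; 0% = vehicle DMSO and 100% = killing by high DMSO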
# [17] = LFS_MB_2R medulloblastoma cell growth inhibition, synergistic combos for chromothripsis tumors, cisplatin combos (AID 1671457); details: LFS_MB_2R medulloblastoma cells, stronger effect = higher value;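 further: cells exposed to compound for four days before readout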
# [18] = MDA-MB-436 breast carcinoma cell growth inhibition, synergistic combos for chromothripsis tumors, BGB or cisplatin combos (AID 1671458; call rule not given here;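 further: cells exposed for 96 hours; 0% = vehicle DMSO and 100% = killing by high DMSO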); details: MDA-MB-436 breast carcinoma growth inhibition, drug combinations, stronger effect = higher value
# [19] = UWB1.289_BRCA1 ovarian cancer growth, cell-based, BGB or cisplatin combinations (AID 1671459); details: UWB1.289 BRCA1 ovarian carcinoma, drug combinations, stronger effect = higher value
# [20] = human astrocyte viability loss, single and combined drugs, cytotoxicity control for chromothriptic childhood tumor combination screen, cell-based, BGB or cisplatin IC20 combos (AID 1671460); details: Human astrocytes, drug combinations, stronger effect = higher value;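 further: cells exposed to compounds for 96 hours before viability readout; 0% = vehicle and 100% = killing control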
# [21] = growth inhibition of BT084 medulloblastoma cells, cell-based, ICGC_MB145, cisplatin and BGB IC40 combos (AID 1671461); details: drug combinations, stronger effect = higher value;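 further: cells exposed to drugs for 96 hours; 0% = vehicle DMSO and 100% = high DMSO full killing control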
# [22] = growth inhibition of RCMB18 medulloblastoma cells, cell-based, cisplatin and BGB IC40 combos (AID 1671462); details: stronger effect = higher value;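 further: cells exposed to compound for four days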
# [23] = growth inhibition of CRL1545 osteosarcoma cells, cell-based, cisplatin and BGB IC20 combos (AID 1671464); details: stronger effect = higher value;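 further: cells exposed to compound for 96 hours before readout; 0% = vehicle DMSO and 100% = high DMSO killing control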
# [24] = measured here: combination with BGB IC40, at 0.05 µM
# [25] = measured here: with BGB IC20 combination, at 0.5 µM
# [26] = measured here: with cisplatin IC20 combination, at 0.5 µM
# [27] = measured here: combination with cisplatin, at 0.5 µM
# [28] = measured here: combination with cisplatin, at 5 µM
smiles,measurement,setting,value
CN(C)NC(=O)CCC(=O)O,outcome,[1],inactive
same,outcome,[2],inactive
same,outcome,[3],inactive
same,outcome,[4],inactive
same,outcome,[5],inactive
same,outcome,[6],inactive
same,outcome,[7],inactive
same,outcome,[8],inactive
same,inhibition,"[9]; at 0.5 µM, stronger effect = higher value",-0.95% (inactive)
same,inhibition,"[9]; measured here: combination with BGB IC20, at 0.005 µM",-31%
same,inhibition,"[9]; measured here: combination with BGB IC40, at 0.005 µM",-30.2%
same,inhibition,[9]; [24],-24.7%
same,inhibition,"[9]; measured here: combination with cisplatin, at 0.5 µM, stronger effect = higher value",2.21%
same,inhibition,"[9]; measured here: combination with cisplatin, at 5 µM, stronger effect = higher value",-34.9%
same,inhibition,"[10]; BGB combo, at 5 µM",-23.5%
same,inhibition,[10]; at 0.5 µM,-21.4% (inactive)
same,inhibition,"[10]; cisplatin combo, at 5 µM",-14%
same,inhibition,[10]; [25],-37.1%
same,inhibition,[10]; [26],-10.8%
same,inhibition,"[10]; single agent, at 5 µM",-11.1%
same,inhibition,"[11]; BGB IC20 combo, at 0.005 µM",-38.4%
same,inhibition,"[11]; BGB IC40 combo, at 0.005 µM",-26.9%
same,inhibition,"[11]; BGB IC40 combo, at 0.05 µM",-23.3%
same,inhibition,[11]; at 0.5 µM,-22.7% (inactive)
same,inhibition,"[11]; cisplatin combo, at 0.05 µM",-27.8%
same,inhibition,"[11]; cisplatin combo, at 0.5 µM",-26.2%
same,inhibition,"[11]; cisplatin combo, at 5 µM",-3.89%
same,inhibition,"[11]; measured here: 5 uM single agent, at 5 µM",-1.92%
same,inhibition,[12]; at 0.5 µM,-2.69% (inactive)
same,inhibition,[12]; [24],-23.8%
same,inhibition,[12]; [27],18.7%
same,inhibition,[12]; [28],-7.99%
same,inhibition,[13]; at 0.5 µM,-8.01% (inactive)
same,inhibition,"[13]; measured here: with BGB IC20, at 0.5 µM",-17.1%
same,inhibition,"[13]; measured here: with BGB IC20, at 5 µM",-18.2%
same,inhibition,"[13]; measured here: with cisplatin IC20, at 0.5 µM",10.6%
same,inhibition,"[13]; measured here: with cisplatin IC20, at 5 µM",-1.55%
same,inhibition,"[13]; single agent, at 5 µM",-16.5%
same,inhibition,[14]; at 0.5 µM,-47.3% (inactive)
same,inhibition,"[14]; measured here: combination with BGB at IC20, at 0.5 µM",-35.5%
same,inhibition,"[14]; measured here: combination with cisplatin at IC20, at 0.5 µM",-70.4%
same,inhibition,[15]; at 0.5 µM,-8.93% (inactive)
same,inhibition,"[15]; measured here: combo with BGB at IC20, at 0.5 µM",-16.7%
same,inhibition,"[15]; measured here: combo with cisplatin at IC20, at 0.5 µM",-5.27%
same,inhibition,[16]; at 0.5 µM,-6.42% (inactive)
same,inhibition,"[16]; measured here: inhibition with BGB combination, at 0.05 µM",-16.9%
same,inhibition,"[16]; measured here: inhibition with cisplatin combination, at 0.05 µM",-15.9%
same,inhibition,[17]; at 0.5 µM,-22.3% (inactive)
same,inhibition,[17]; [27],-20.6%
same,inhibition,[17]; [28],-15.1%
same,inhibition,[18]; at 0.5 µM,-23% (inactive)
same,inhibition,"[18]; measured here: BGB combination, at 0.5 µM",-22.6%
same,inhibition,"[18]; measured here: BGB combination, at 5 µM",-35.6%
same,inhibition,"[18]; measured here: cisplatin combination, at 0.5 µM",-26.7%
same,inhibition,"[18]; measured here: cisplatin combination, at 5 µM",-43.4%
same,inhibition,"[19]; BGB combination, concentration series, at 5 µM",-16%
same,inhibition,[19]; at 0.5 µM,-15.1% (inactive)
same,inhibition,"[19]; cisplatin combination, concentration series, at 5 µM",-31.4%
same,inhibition,[20]; at 0.5 µM,-16.7% (inactive)
same,inhibition,"[20]; measured here: combo with BGB IC20, at 0.5 µM",-24.5%
same,inhibition,"[20]; measured here: combo with cisplatin IC20, at 0.5 µM",-4.55%
same,inhibition,[21]; at 0.5 µM,-3.48% (inactive)
same,inhibition,"[21]; cisplatin combination, at 0.5 µM",-21.4%
same,inhibition,"[21]; cisplatin combination, at 5 µM",-13.9%
same,inhibition,"[21]; measured here: BGB IC40 combination 0.05 uM, at 0.05 µM",-20.2%
same,inhibition,"[21]; single agent, at 5 µM",-16.7%
same,inhibition,[22]; at 0.5 µM,-11.5% (inactive)
same,inhibition,"[22]; cisplatin combo, at 5 µM",1.98%
same,inhibition,"[22]; measured here: BGB IC40 combination, at 0.05 µM",-3.93%
same,inhibition,[22]; [27],15.6%
same,inhibition,"[22]; single agent, at 5 µM",-10.2%
same,inhibition,[23]; at 0.5 µM,-22.5% (inactive)
same,inhibition,[23]; [25],-20%
same,inhibition,[23]; [26],-25.8%
same,inhibition,"[23]; single agent, at 0.05 µM",-6.7%
same,inhibition,"[23]; single agent, at 5 µM",-28%

# Source: PubChem BioAssay
